Here are results for five compounds from PubChem BioAssay (NCATS).

Where “and” joins values, the source holds several entries; their conditions need not be identical. Identical values can stand only once. Results filed as inconclusive are left out. Calls of active or inactive are those of the source. Unless noted, calls come from the whole dose curve; as a rule, active = well fitted curve in either direction with a large enough effect (not every such curve was filed as active); inconclusive = small, poorly fitted or top-dose-only effect, or another doubt; inactive = flat fitted curve, though single readings scatter.

System in one assay: not listed separately
In words: AP1 Signaling Pathway (AID 357). Note: % is set by controls: 0 for no effect and ±100 for the full control effect. The following applies: ME-180 AP-1-bla reporter, EGF-induced, beta-lactamase ratio, 5 h; at 7.69 µM (top of the series) unless noted. In short, it runs like this: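 Titration-series screen for positive or negative modulators of EC50 EGF-induced signaling in ME-180 cells carrying an AP-1-driven beta-lactamase reporter. After 5 hours at 37 degrees Celsius, CCF4 460nm/530nm emission ratio gave %Activity; AC50 values derived.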
For `O=C(Cc1ccc(Cl)c(Cl)c1)OCCN1CCCC1`, the activity change, negative = inhibition was 17.4% [at 38 µM] (inactive).

For the compound `NCCNC(=O)c1ccc(Cl)cc1`, the activity change, negative = inhibition was -4.17% [at 38 µM] (inactive).

`NC(=NCCC[C@H](N)C(=O)O)NO`: the activity change, negative = inhibition was -0.154% [at 38 µM] (inactive).

With `N=C(N)SCCc1cccc(CCSC(=N)N)c1`, the activity change, negative = inhibition was 7.41% [at 38 µM] (inactive).

In the next assay the target is Cytochrome P450 1A2 (Homo sapiens) (UniProt P05177). In words: p450-cyp1a2 (AID 410; calls by dose curve; note: potency is the fitted concentration of half-maximal effect;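 for activity change, negative = inhibition: -100% = full effect of reference inhibitor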). The conditions noted are these: recombinant CYP1A2, luciferin-ME demethylation, luminescence; series mostly up to 57 µM; activity change, negative = inhibition: at the top concentration. In short, it runs like this: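 20nM CYP1A2, 100uM Luciferin-ME (=Km), 100mM KPO4; cpd 10 min RT; +NADPH regen, 60 min RT; stop/detect 20 min; luminescence. Normalized to furafylline 57 uM = full inhibition.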
Sequence of Cytochrome P450 1A2 (Homo sapiens) (P05177 whole entry, looked up): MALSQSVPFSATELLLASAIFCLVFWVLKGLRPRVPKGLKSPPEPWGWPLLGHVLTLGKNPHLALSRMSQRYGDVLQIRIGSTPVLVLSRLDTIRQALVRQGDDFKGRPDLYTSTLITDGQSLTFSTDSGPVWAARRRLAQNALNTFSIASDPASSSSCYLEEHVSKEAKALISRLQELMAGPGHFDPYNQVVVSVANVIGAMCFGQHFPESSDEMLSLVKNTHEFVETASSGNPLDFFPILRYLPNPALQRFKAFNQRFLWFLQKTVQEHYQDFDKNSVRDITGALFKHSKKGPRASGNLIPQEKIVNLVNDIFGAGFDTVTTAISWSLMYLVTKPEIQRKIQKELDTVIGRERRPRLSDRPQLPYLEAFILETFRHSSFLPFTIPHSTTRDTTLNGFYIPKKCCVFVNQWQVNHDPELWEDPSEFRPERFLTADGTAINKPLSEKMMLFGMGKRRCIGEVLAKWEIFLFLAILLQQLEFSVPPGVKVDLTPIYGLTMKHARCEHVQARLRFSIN
With `NCCC(=O)NCCc1cnc[nH]1`, the Potency result is “inactive”.

On to `O=C(Cc1ccc(Cl)c(Cl)c1)OCCN1CCCC1`, for which the Potency was 12.6 µM (active).

As for `NCCNC(=O)c1ccc(Cl)cc1`, the Potency was 12.6 µM (active) and 10 µM (active).

Regarding `NC(=NCCC[C@H](N)C(=O)O)NO`, the “activity change, negative = inhibition” value was -1.2% (inactive).

System in a further assay: not listed separately
The assay is described as follows: NFAT Signaling Pathway (AID 444).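 Note: carbachol stimulus at about its EC50 of 1 µM final; % is set by controls: 0 for no effect and ±100 for the full control effect.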 The following applies: Jurkat NFAT-bla M1, carbachol, beta-lactamase ratio, 5 h; at 7.69 µM (top of the series) unless noted. In a few lines:
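Read-out: CCF4 FRET ratio (460 nm/530 nm) after 1 h RT dye loading, used for %activity and AC50 from titration series. Cells: Jurkat NFAT-β-lactamase/M1 line, treated with compound plus 1 uM carbachol for 5 h, 37 °C.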
For `O=C(Cc1ccc(Cl)c(Cl)c1)OCCN1CCCC1`, the activity change, negative = inhibition was -14.7% [at 38 µM] (inactive).

For the compound `NCCNC(=O)c1ccc(Cl)cc1`, the activity change, negative = inhibition was 9.25% [at 38 µM] (inactive).

`NC(=NCCC[C@H](N)C(=O)O)NO`: the activity change, negative = inhibition is 10.4% [at 38 µM] (inactive).

System in another assay: not listed separately
In words: Stat Signaling Pathway (AID 446).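 Note: ME-180 cervical cancer cells given 40 pM IL-6 alongside compound; SIE-controlled beta-lactamase reporter measured as 460/530 nm FRET emission ratio; % is set by controls: 0 for no effect and ±100 for the full control effect.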 The conditions noted are these: ME-180 (cervical carcinoma) SIE beta-lactamase reporter, IL-6 stimulated, 5 h; at 7.69 µM (top of the series) unless noted. In short, it runs like this:
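Emission at 460 and 530 nm (excitation 405 nm) reports SIE-controlled beta-lactamase in ME-180 cells. Cells received compound with 40 pM IL-6 for 5 hrs at 37 C; data scaled between 300 pM IL-6 and 125 nM JAK-inhibitor controls.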
Turning to `O=C(Cc1ccc(Cl)c(Cl)c1)OCCN1CCCC1`, the activity, negative = inhibition was 15.9% [at 38 µM] (inactive).

Turning to `NCCNC(=O)c1ccc(Cl)cc1`, the activity, negative = inhibition is -2.11% [at 38 µM] (inactive).

Consider `NC(=NCCC[C@H](N)C(=O)O)NO`, for which the activity, negative = inhibition was -18.2% [at 38 µM] (inactive).

Consider `N=C(N)SCCc1cccc(CCSC(=N)N)c1`, for which the activity, negative = inhibition was 0.643% [at 38 µM] (inactive).

The target in the next assay is Glucocorticoid receptor (Homo sapiens) (UniProt P04150). In words: GR-GFP Redistribution (AID 450;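 active = compounds whose dose series gives a full or clear partial fitted curve of increased nuclear translocation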; note: potency is the fitted concentration of half-maximal effect). The following applies: U2OS GR-GFP nuclear translocation, laser cytometry, 2 h.
Sequence of Glucocorticoid receptor (Homo sapiens) (P04150 whole entry, looked up): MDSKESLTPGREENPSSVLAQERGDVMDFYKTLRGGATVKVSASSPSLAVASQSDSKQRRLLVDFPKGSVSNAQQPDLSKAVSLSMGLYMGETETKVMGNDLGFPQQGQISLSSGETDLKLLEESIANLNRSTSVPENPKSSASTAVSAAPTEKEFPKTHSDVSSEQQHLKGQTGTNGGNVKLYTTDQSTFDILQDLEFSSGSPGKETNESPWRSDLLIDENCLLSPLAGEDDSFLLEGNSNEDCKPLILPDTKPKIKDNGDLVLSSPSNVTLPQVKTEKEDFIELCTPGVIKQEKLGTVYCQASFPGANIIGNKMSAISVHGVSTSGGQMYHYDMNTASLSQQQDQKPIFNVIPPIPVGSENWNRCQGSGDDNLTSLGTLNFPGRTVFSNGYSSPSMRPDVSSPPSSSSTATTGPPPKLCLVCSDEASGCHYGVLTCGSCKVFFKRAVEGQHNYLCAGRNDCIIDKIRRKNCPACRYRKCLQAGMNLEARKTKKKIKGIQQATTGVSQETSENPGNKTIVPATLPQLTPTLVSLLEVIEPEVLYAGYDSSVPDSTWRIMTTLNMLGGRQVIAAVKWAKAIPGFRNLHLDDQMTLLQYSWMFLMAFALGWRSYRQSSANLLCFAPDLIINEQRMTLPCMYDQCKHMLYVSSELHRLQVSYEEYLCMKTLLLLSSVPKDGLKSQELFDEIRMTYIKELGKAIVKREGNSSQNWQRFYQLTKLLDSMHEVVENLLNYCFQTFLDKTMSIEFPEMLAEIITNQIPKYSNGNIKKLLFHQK
For the compound `NCCC(=O)NCCc1cnc[nH]1`, the Potency is > 46 µM (inactive) and > 20.6 µM (inactive).

Take `O=C(Cc1ccc(Cl)c(Cl)c1)OCCN1CCCC1`: the Potency was > 46 µM (inactive).

Regarding `NCCNC(=O)c1ccc(Cl)cc1`, the Potency was > 46 µM (inactive).

Regarding `NC(=NCCC[C@H](N)C(=O)O)NO`, the Potency was > 46 µM (inactive).

For the compound `N=C(N)SCCc1cccc(CCSC(=N)N)c1`, the Potency was > 46 µM (inactive).

For another assay the target is unchanged. In words: GR-EFC Redistribution (AID 451; calls by dose curve; note: potency is the fitted concentration of half-maximal effect). The conditions noted are these: CHO-K1 GR-EFC translocation, beta-gal luminescence, 2 h. In a few lines: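 Translocation of GR-ED fusion to nuclear EA restores b-gal, read by luminescence after 1 h room-temperature detection. Engineered CHO-K1 biosensor cells, 1,000/well, exposed 2 h at 37 C to titrations up to 46 uM final.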
`NCCC(=O)NCCc1cnc[nH]1`: the Potency is > 46 µM (inactive) and > 20.6 µM (inactive).

`O=C(Cc1ccc(Cl)c(Cl)c1)OCCN1CCCC1`: the Potency was > 46 µM (inactive).

As to `NCCNC(=O)c1ccc(Cl)cc1`, the Potency was > 46 µM (inactive).

Take `NC(=NCCC[C@H](N)C(=O)O)NO`: the Potency is > 46 µM (inactive).

On to `N=C(N)SCCc1cccc(CCSC(=N)N)c1`, for which the Potency was > 46 µM (inactive).

In a further assay the target is Mitogen-activated protein kinase 10 (Mus musculus) (UniProt Q61831). In words: JNK3 AlphaScreen Assay (AID 530).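 Note: kinase came from lysate of stimulated human HepG2 cells; signal reports phosphorylation of biotinylated GST-cJun 1-79 at Ser73 with 10 µM ATP; % is set by controls: 0 for no effect and ±100 for the full control effect.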 The following applies: JNK3 lysate, c-Jun phosphorylation; series mostly up to 57.1 µM; activity change, negative = inhibition: at the top concentration. In a few lines:
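Kinase buffer: 20 mM Tris-HCl pH 7.6, 10 mM MgCl2, 1 mM DTT, 0.1 mM Na3VO4, 0.01% Tween-20; ATP 10 uM. Substrate biotin-GST-cJun(1-79), enzyme from activated HepG2 lysates. Detection by Ser73 phospho-antibody AlphaScreen.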
For orientation: In Alpha technology, singlet oxygen from a donor bead excites a nearby acceptor bead.
As to `NCCC(=O)NCCc1cnc[nH]1`, the call was inactive.

`O=C(Cc1ccc(Cl)c(Cl)c1)OCCN1CCCC1`: the “activity change, negative = inhibition” value was 33.6% (inactive).

Take `NCCNC(=O)c1ccc(Cl)cc1`: the outcome was inactive.

Turning to `NC(=NCCC[C@H](N)C(=O)O)NO`, the “activity change, negative = inhibition” value is 2.18% (inactive).

As for `N=C(N)SCCc1cccc(CCSC(=N)N)c1`, the “activity change, negative = inhibition” value is 27.1% (inactive).
